High-throughput results as filed in PubChem BioAssay.
Shown are actives, neighbours in structure and some others; about 1.5% of the full set was active somewhere.
GC-B act = GC-B (human) receptor activation. P20594. HEK293-GC-B cells, CNP EC30, cGMP TR-FRET; 0% at EC30 CNP, 100% saturating CNP. activation, % at 10 µM. 370,000 tested, 0.11% active;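 active means activation at 10 µM reaching about 35% in either raw or pattern-adjusted values, limit read from the data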
NadD inh = inhibitors of Staphylococcus aureus NadD. 360,000 tested, 0.78% active. inhibition, % at 20 µM. purified NadD enzyme, colorimetric absorbance read-out. AID 602399; in the data active means inhibition above about 26%
Neddylation inh = inhibitors of human cullin neddylation; P61081+Q13564; TR-FRET cullin neddylation, biochemical; inhibition, % at 25 µM; 360,000 tested, 0.58% active; in the data active means inhibition above about 36%
NPR1 activator = GC-A (human) enzyme activation; HEK293 GC-A cells, cGMP TR-FRET, EC30 ANP; 0% at EC30 ANP, 100% saturating ANP; activation, % at 10 µM; 370,000 tested, 0.14% active; in the data active means activation above about 40%
NadD conf = NadD (S. aureus) inhibition, single concentration confirmation. shares compounds with NadD inh. purified S. aureus NadD, colorimetric enzyme assay. inhibition, % at 20 µM. 2,000 tested, 13% active. AID 624309; in the data active means inhibition mostly above about 42%, no sharp cut-off; inactive means mostly below about 42%
Active calls of the source: *.

What do the screens show for `Cn1c2ccccc2c2cc(/C=N/NC(=O)c3cc(O)ccc3O)ccc21`?
GC-B act: -8.0; NadD inh: 49.2*; Neddylation inh: 51.5*; NPR1 activator: -10.2; NadD conf: 51.8*

What do the screens show for `Cc1ccccc1C(=O)N[C@@H](CC(C)C)C(=O)N1CCC[C@H]1C(=O)NCc1ccccc1`?
GC-B act: -0.2; NPR1 activator: 3.2

How did O=C(NC(CO)(CO)CO)c1coc(=O)c(Br)c1 do in these assays?
GC-B act: -0.6; NadD inh: -4.7; Neddylation inh: -11.2; NPR1 activator: -3.2

How did CCCc1nn(C)c2c(=O)[nH]c(-c3ccccc3OCC)nc12 do in these assays?
GC-B act: 22.1; NadD inh: -2.6; Neddylation inh: 6.2; NPR1 activator: 21.4

Results for Cc1cc(C)n(-c2nc(N(c3ccccc3)c3ccccc3)nc(-n3nc(C)cc3C)n2)n1 ?
NadD inh: 42.4*; Neddylation inh: -24.7; NadD conf: 21.5

How did CN1[C@@H](Cc2ccccc2)COc2cc(N3CCCC3)ccc2S1(=O)=O do in these assays?
GC-B act: 8.5; NPR1 activator: 5.1

How did Cc1cccc(C(=O)N2CCN(c3ccc(N4CCOCC4)nn3)CC2)c1 do in these assays?
GC-B act: 0.1; NadD inh: -8.3; NPR1 activator: -0.3

What do the screens show for `O=C1Nc2ccccc2N(C(=O)c2ccc(-c3ccccc3)cc2)C1c1nc2ccccc2[nH]1` (configuration not stated)?
GC-B act: -5.5; NadD inh: 31.4*; Neddylation inh: -24.5; NPR1 activator: -3.6; NadD conf: 20.1

How did CCOC(=O)c1c(C)[nH]c(C(=O)N/N=C\c2ccccc2O)c1C do in these assays?
GC-B act: 5.9; NadD inh: -3.4; Neddylation inh: 14.9; NPR1 activator: 4.8

Results for Nc1[nH]c(C(=O)c2ccccc2)c(-c2ccccn2)c1C(=O)c1c[nH]c2ccccc12 ?
GC-B act: 5.4; NPR1 activator: 1.1

What do the screens show for `CC(C)C[C@@H](CN)NC(=O)c1nc[nH]c1C(=O)N[C@@H](C)C(=O)CNC[C@H](CC(C)C)NC(=O)c1nc[nH]c1C(=O)N[C@@H](Cc1ccccc1)C(=O)O`?
GC-B act: -0.2; NadD inh: 31.9*; Neddylation inh: -0.4; NPR1 activator: 2.6; NadD conf: 45.7

What do the screens show for `COc1ccc(C2=NN(C(=O)CSc3nc(=O)n4cc(C)ccc4n3)C(c3ccc(C)cc3)C2)cc1` (configuration not stated)?
GC-B act: 3.2; NadD inh: 49.2*; Neddylation inh: -292.4; NPR1 activator: 1.5; NadD conf: 14.7

What do the screens show for `COc1ccc(/C=N\NC(=O)Cc2cccs2)c(OC)c1OC`?
GC-B act: -8.7; NPR1 activator: 1.4

What do the screens show for `Nc1ccc(-c2nc3ccc(N)cc3[nH]2)cc1`?
GC-B act: -20.3; NadD inh: 66.1*; NPR1 activator: -17.3; NadD conf: 22.8

How did O=C1OCCC1Sc1nnc(-c2ccc3c(c2)OCO3)o1 (configuration not stated) do in these assays?
GC-B act: -7.1; NadD inh: -0.7; Neddylation inh: 0.6; NPR1 activator: 28.3

Results for Cc1cc2oc(C(=O)Nc3ccc(S(=O)(=O)Nc4nccs4)cc3)cc(=O)c2cc1Cl ?
GC-B act: 0.4; NadD inh: 64.5*; Neddylation inh: -2.6; NPR1 activator: -3.8; NadD conf: 23.3

What do the screens show for `CCOc1ccc(N2C(=O)/C(=C\c3ccc(O)c(OC)c3)S(=O)(=O)C2c2cccc([N+](=O)[O-])c2)cc1` (configuration not stated)?
GC-B act: 0.7; NadD inh: 43.1*; Neddylation inh: -25.8; NPR1 activator: -2.4; NadD conf: 61.9*

Results for O=C(Cn1c(=O)n(Cc2ccco2)c(=O)c2c3c(sc21)CCCCC3)Nc1ccccc1 ?
GC-B act: 3.9; NadD inh: 51.1*; Neddylation inh: 1.5; NPR1 activator: -5.0; NadD conf: 41.1

Results for Cc1ccccc1N1CC(C(=O)Nc2nnc(SCC(=O)Nc3nccs3)s2)CC1=O (configuration not stated) ?
GC-B act: -3.9; NadD inh: 40.4*; Neddylation inh: -20.4; NPR1 activator: -2.0; NadD conf: 28.7

What do the screens show for `O=C(N/N=C/c1ccc(F)cc1)c1cc(-c2ccco2)nc2ccccc12`?
GC-B act: 0.8; NadD inh: 44.5*; Neddylation inh: 43.0*; NPR1 activator: -17.1; NadD conf: 81.5*

How did CC(C)c1[nH]nc2c1C(c1ccc3c(c1)OCO3)NC2=O (configuration not stated) do in these assays?
GC-B act: 10.9; NPR1 activator: 9.4

Results for Cc1cc(C)cc(NC(=O)Cn2c(=O)oc3cc(S(=O)(=O)N4CC(C)CC(C)C4)ccc32)c1 (configuration not stated) ?
GC-B act: -3.6; NadD inh: 35.6*; Neddylation inh: 2.9; NPR1 activator: -3.7; NadD conf: 3.1

How did O=C(OCC(=O)c1ccc(Cl)cc1Cl)c1ccc2c(c1)C(=O)N(c1cccc3ncccc13)C2=O do in these assays?
GC-B act: -2.8; NadD inh: 42.7*; Neddylation inh: -94.0; NPR1 activator: 8.4; NadD conf: 7.1

Results for S=c1nc[nH]c2c1sc1nc(-c3ccccc3)c3c(c12)CCCC3 ?
GC-B act: -3.2; NadD inh: 40.0*; Neddylation inh: inactive; NPR1 activator: 2.6; NadD conf: -2.1

Results for CC(=O)Nc1ccc(-c2ccc3nnc(C)n3n2)cc1 ?
GC-B act: -4.6; NadD inh: -0.2; Neddylation inh: 10.1; NPR1 activator: -1.5

How did Cc1ccccc1Nc1nc(Nc2ccccc2C)nc(SC2=NCCS2)n1 do in these assays?
GC-B act: -12.0; NadD inh: 9.1; Neddylation inh: -2.9; NPR1 activator: -2.7

What do the screens show for `Cn1c(=O)n(Cc2ccccc2Cl)c(=O)c2c1[nH]c(=S)n2C`?
GC-B act: 1.9; NadD inh: 39.1*; Neddylation inh: -8.2; NPR1 activator: -1.8; NadD conf: 32.5

Results for COc1ccc(-c2cc(C(F)(F)F)nc(S(=O)(=O)CCCC(=O)Nc3cc(C)on3)n2)cc1OC ?
GC-B act: -2.4; NadD inh: 0.9; NPR1 activator: 13.2

How did N#C/C(=C/c1ccc(F)cc1)c1nnc(NC(=O)c2ccccc2)s1 do in these assays?
GC-B act: -4.5; NadD inh: 35.8*; NPR1 activator: 19.9; NadD conf: 4.0

How did COc1ccc(C2=Cc3ccccc3C(CC(=O)C3CC3)N2c2ccc(C#CCCO)cc2)cc1 (configuration not stated) do in these assays?
GC-B act: -3.5; NadD inh: -6.0; NPR1 activator: -11.1
